Most compounds without a hit are left out; they make up all but 11% or so of the library.
hNpr1 antagonist = Natriuretic polypeptide receptor (hNpr1) antagonism - Primary qHTS | HEK293 hNpr1 GloSensor cGMP, ANP-stimulated luminescence | Potency, µM (top dose mostly 46.3 µM), hits mostly inhibitors | actives 1.6% (n = 76,000); calls by dose curve; also: nearly all actives have a fitted effect of over 60% in size
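Compound pre-incubated 30 min at room temperature on GloSensor-loaded HEK293 cells stably carrying hNpr1 and the pGS-40F cGMP biosensor. Stimulation uses hNppA at 0.1 nM final; luminescence is taken at baseline and 20 min post-agonist.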
HEK cytotox = Cytotoxic Profiling in HEK 293 Cell Line of Diverse Libraries Using Quantitative High-Throughput Screening; HEK 293 viability, ATP luminescence (CellTiter-Glo), 48-72 h; Potency, µM (titrated, usually from 115 µM), most hits filed as inhibitors; AID 1345083, 2018; actives 6.6% (n = 94,000); also: nearly all actives have a fitted effect of over 60% in size
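Cytotoxicity was scored by loss of ATP-coupled luminescence (CellTiter-Glo) in HEK 293 cells. Compound treatment ran 48 or 72 hr at 37 degree Celsius, 5% CO2, 95% humidity.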
NIH3T3 tox = Cytotoxic Profiling in NIH 3T3 Cell Line of Diverse Libraries Using Quantitative High-Throughput Screening; AID 1345082, 2018; NIH 3T3 viability, CellTiter-Glo ATP luminescence, 48-72 h; Potency, µM (top dose mostly 96.7 µM), usual class: inhibitors; actives 4.3% (n = 94,000); also: nearly all actives have a fitted effect of over 55% in size
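Luminescent ATP readout (CellTiter-Glo, 10 min RT) after 48 or 72 hr compound exposure of NIH 3T3 cells seeded at 400 cells/well in 1536-well format; quantitative HTS.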
FLuc inh = Firefly luciferase inhibition profiling of diverse chemical library using quantitative high-throughput screening; actives 2.5% (n = 76,000); AID 1347043, 2019; purified P. pyralis luciferase, luminescence, biochemical; Luciferin 4-monooxygenase (Photinus pyralis), P08659; Potency, µM (titrated, usually from 115 µM), hits mostly inhibitors; also: nearly all actives have a fitted effect of over 65% in size
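Purified 10nM P. pyralis luciferase with 10uM D-luciferin and 10uM ATP in 50mM Tris acetate pH 7.5, 10mM Mg acetate, 0.01% Tween-20, 0.05% BSA. qHTS titration; luminescence read by CCD imager.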
Large screens that a line does not name were inactive. Unless noted, calls follow the shape of the dose curve; as a rule, active = well fitted curve in the direction sought with a large enough effect; inconclusive = small, poorly fitted or top-dose-only effect, or another doubt; inactive = no such curve, though single readings can be large; an effect the other way counts as inactive or inconclusive.

COc1ccc(Nc2ccnc(N3CCC(NC(=O)Nc4ccc(Cl)cc4)CC3)n2)cc1	HEK cytotox 20µM, NIH3T3 tox 32µM (no result: hNpr1 antagonist, FLuc inh)
COc1ccccc1-c1ccc(C(=O)N2CCC(NC(=O)Nc3ccc(Cl)cc3)CC2)cc1	HEK cytotox 32µM, NIH3T3 tox inconclusive (no result: hNpr1 antagonist, FLuc inh)
CCCS(=O)(=O)NC[C@@H]1C=C(C)[C@H](Cc2nnc(-c3ccccc3F)o2)C[C@H]1C(C)C	HEK cytotox 22µM, NIH3T3 tox 25µM
Cc1ccc(S(=O)(=O)N2CCOC3(CNCCOC3)C2)cc1F (centres undefined)	none
CC(C)CCN1CCC2(CC1)CC(=O)N(c1ccccc1)c1ccccc1O2	hNpr1 antagonist inconclusive, HEK cytotox 45µM, NIH3T3 tox inconclusive
CS(=O)(=O)N1CCCN(C(=O)Cc2ccc(OC(F)(F)F)cc2)c2ccccc21	HEK cytotox inconclusive, NIH3T3 tox inconclusive
COc1ccc(C(=O)Nc2cc(C3CCCC3)nn2C)cc1	HEK cytotox 100µM, NIH3T3 tox inconclusive (no result: hNpr1 antagonist, FLuc inh)
COC(=O)C1=C(C)N=C2SC=C(CC(=O)NCC3CC3)N2C1c1cccc([N+](=O)[O-])c1 (centres undefined)	none
O=C(NCc1cccc(Cl)c1)c1ccc2nnc(-c3ccoc3)n2c1	NIH3T3 tox inconclusive (no result: hNpr1 antagonist, FLuc inh)
COc1cccc(-c2ccc(C(=O)N3CCC(N[S+](=O)([O-])c4ccc(C)cc4)CC3)cc2)c1	HEK cytotox 11µM, NIH3T3 tox inconclusive (no result: hNpr1 antagonist, FLuc inh)
COc1ccccc1-c1ccc(C(=O)N2CCC(C(=O)N3CCC(Cc4ccccc4)CC3)CC2)cc1	HEK cytotox inconclusive, NIH3T3 tox 22µM (no result: hNpr1 antagonist, FLuc inh)
O=C1Nc2ccccc2CC12CCN2Cc1ccccc1C(F)(F)F (centres undefined)	HEK cytotox 79.4µM, NIH3T3 tox inconclusive
CC(C)c1noc(-c2cccn3c(CNC(=O)c4cc(F)ccc4F)nnc23)n1	none
CC1(C)[C@H](Cc2cc(CO)on2)C[C@@H]1NC(=O)c1cccnc1	none
CN(c1cc(=O)c2ccnc(-c3cncnc3)c2o1)C1CCOCC1	NIH3T3 tox 79.4µM
CCOC(=O)C1CCN(C(=O)c2cn3cc(-c4ccc(F)cc4)sc3n2)CC1	none (no result: hNpr1 antagonist, FLuc inh)
O=C(NC1CCCCCC1)c1nc2sccn2c1-c1cccc(C(F)(F)F)c1	NIH3T3 tox inconclusive (no result: hNpr1 antagonist, FLuc inh)
CCN1CCN(c2ccc(-c3nc(CCCc4ccccc4)no3)cn2)CC1	HEK cytotox inconclusive, NIH3T3 tox inconclusive, FLuc inh inconclusive
CC(C)N1CCN(C(=O)c2csc(N3CCN(c4cccc(Cl)c4)CC3)n2)CC1	HEK cytotox inconclusive, NIH3T3 tox inconclusive
COc1cccc(CN2CCC3(CC2)NCCc2c3[nH]c3ccccc23)c1	HEK cytotox 32µM, NIH3T3 tox 35µM
FC(F)(F)c1ccc2nc([C@H]3CCN(C4CCOCC4)C3)[nH]c2c1	HEK cytotox inconclusive
O=C(NC1CCCN(CCn2nc3n(c2=O)CCCC3)C1)c1ccc(Cl)nc1 (centres undefined)	none (no result: hNpr1 antagonist, FLuc inh)
O=C(Nc1ccc(Cl)cc1)N1CCCC(C(=O)N2CCCC(c3nc4ncccc4[nH]3)C2)C1 (centres undefined)	HEK cytotox inconclusive, NIH3T3 tox 22µM (no result: hNpr1 antagonist, FLuc inh)
CCOCCCNc1ncnc2c1CN(c1cccc(C)c1)C(=O)CN2C	none (no result: hNpr1 antagonist, FLuc inh)
CC(C)CCN1CCC(O)(c2csc(CN3CCc4ccccc4C3)n2)CC1	HEK cytotox 79µM, NIH3T3 tox 100µM
Cc1ccc(-c2nnc([C@H]3CCN(c4ncccn4)C3)o2)cc1	HEK cytotox inconclusive
O=[S+]([O-])(NCC1CN(Cc2ccc(O)cc2)CC12CN(c1ccccc1)C2)c1ccccc1 (centres undefined)	HEK cytotox inconclusive, NIH3T3 tox 18µM
O=C(NCc1ccccc1)C1CCN(Cc2ccccc2-c2ccccc2F)CC1	HEK cytotox 50.1µM, NIH3T3 tox inconclusive (no result: hNpr1 antagonist, FLuc inh)
Fc1ccccc1OCC1CCCN(c2nccc(-c3cccnc3)n2)C1 (centres undefined)	HEK cytotox inconclusive, NIH3T3 tox 79µM
CN1C[C@@H]2C[C@@H](C(N)=O)N(C(=O)OCC(C)(C)C)c3cccc(c32)C1=O	NIH3T3 tox inconclusive (no result: hNpr1 antagonist, FLuc inh)
COCC1CN(C)CC12CCN(C(=O)c1cc3ccccc3[nH]1)CC2 (centres undefined)	HEK cytotox 89µM, FLuc inh inconclusive
CN(C)C(=O)c1cc(-c2ccc(Cl)cc2Cl)c2cnn(C)c2n1	none (no result: hNpr1 antagonist, FLuc inh)
COc1cccc(Nc2cc(-c3cccs3)nc3c(C)noc23)c1	HEK cytotox 100µM, NIH3T3 tox 79.4µM
Cc1ccc(-c2nnc3ccc(N4CCCC4)nn23)nc1	NIH3T3 tox inconclusive
O=C1c2c(nc(COc3ccc4c(c3)OCO4)n2Cc2ccccc2)NCCN1CC1CCOCC1	HEK cytotox inconclusive
COc1cccc(C(=O)N2CCN(C(=O)c3cccc(-c4ccccn4)c3)CC2)c1	HEK cytotox inconclusive (no result: hNpr1 antagonist, FLuc inh)
CN(C)c1cc(=O)c2ccnc(-c3ccccc3F)c2o1	HEK cytotox inconclusive, NIH3T3 tox 45µM
COc1ccc2c(c1)CN(C1CC1)C(=O)CCN2C(=O)C1CCC1	NIH3T3 tox inconclusive (no result: hNpr1 antagonist, FLuc inh)
CCCCc1ncc(CN2CCN(Cc3ccccc3)CC(O)C2)[nH]1 (centres undefined)	HEK cytotox inconclusive
O=C(C1CN(C2CCCCC2)C(=O)N1)N1CCc2ccccc2C1 (centres undefined)	HEK cytotox 25µM, NIH3T3 tox inconclusive (no result: hNpr1 antagonist, FLuc inh)
Cc1nn(-c2ccccc2)c2c1C(C1CC1)N(C1CN(C(=O)NC(C)(C)c3ccccc3)C1)C2=O (centres undefined)	HEK cytotox inconclusive, NIH3T3 tox 14µM (no result: hNpr1 antagonist, FLuc inh)
CCc1nc2c(c(-c3ccc(OC)cc3)n1)CN([S+](=O)([O-])c1cccc(OC)c1)CC2	NIH3T3 tox 28µM (no result: hNpr1 antagonist, FLuc inh)
CN(Cc1ccccc1)Cc1nc2c(n1Cc1ccccc1)C(=O)N(Cc1ccccc1C#N)CCN2	HEK cytotox inconclusive, NIH3T3 tox inconclusive
O=C(C1CN(c2ccccc2)C(=O)N1)N1CCN(Cc2ccccc2)CC1 (centres undefined)	HEK cytotox 45µM, NIH3T3 tox inconclusive
COc1ccc(CNC(=O)CNC(=O)c2cccc(-c3ccc(SC)cc3)c2)cc1OC	HEK cytotox 31.6µM, NIH3T3 tox inconclusive (no result: hNpr1 antagonist, FLuc inh)
Cn1cc(CN2C[C@@H]3OCC(=O)N[C@@H]3C2)c2ccccc21	HEK cytotox inconclusive, NIH3T3 tox 112µM
OC(c1cccc(C(F)(F)F)c1)c1nc(Nc2cccc(Cl)c2)n[nH]1 (centres undefined)	hNpr1 antagonist inconclusive, HEK cytotox 63.1µM, NIH3T3 tox 50.1µM
CC1=C[C@@H](CNCc2ccccc2F)[C@H](C(C)C)C[C@H]1Cc1nc2c(C)cccc2[nH]1	hNpr1 antagonist inconclusive, HEK cytotox 25µM, NIH3T3 tox 28µM
